The record followed here is the supplement of paper PMC6763611.

For this experiment, the system named is Plasmodium falciparum NF54. Nature of the experiment: growth inhibition relative to untreated control; higher = more inhibition. The note with it: 72 h. An outline of the steps:
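P. falciparum NF54 ring stages (1% hematocrit, 1% parasitemia, 100 μL/well in 96-well half-area dark plates) were exposed for 72 h at 37 °C to single 5 μM or 1 μM doses of Pathogen Box compounds. The medium was minimal RPMI or minimal RPMI plus chorismate end-products (2.2 μM folate, 7.3 μM pABA, 7.3 μM pHBA, 111 μM tyrosine, 90 μM phenylalanine, tryptophan). Growth inhibition was read by SYBR Green, normalised to untreated controls, with uninfected erythrocytes as background.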

Setting [1] is: 1 µM, MM + chorismate end-products (CM screening medium).
Setting [2] is: 5 µM, MM + chorismate end-products (CM screening medium).

Turning to `COc1cc(NC(C)CCCN)c2ncccc2c1` (stereo not drawn), the growth inhibition by setting is: under setting [1], 51.1%; (1 µM, minimal medium (MM)) 54.5%; under setting [2], 64.3%; (5 µM, minimal medium (MM)) 38%.

On to `CC(C(=O)N1CCCC1)N1CCN(S(=O)(=O)c2ccc(C(C)(C)C)cc2)CC1` (stereo not drawn), for which the growth inhibition reads like this: under setting [1], 37.6%; (1 µM, minimal medium (MM)) 71%; under setting [2], 67.3%; (5 µM, minimal medium (MM)) 33.4%.

`COc1ccc2nc(C)cc(OCC(=O)NCc3ccccc3)c2c1`: the growth inhibition runs as follows: under setting [1], 25.1%; (1 µM, minimal medium (MM)) 2.13%; under setting [2], 21.9%; (5 µM, minimal medium (MM)) 2.43%.

Turning to `O=C(NCc1ccoc1)N1CCN(Cc2ccc3c(c2)OCO3)CC1`, the growth inhibition was less than 0% under setting [1]; 6.98% (1 µM, minimal medium (MM)); less than 0% under setting [2]; less than 0% (5 µM, minimal medium (MM)).

`COc1ccc(N(CCc2cccc(C)n2)C(C)=O)cc1`: the growth inhibition was 16.2% under setting [1]; less than 0% (1 µM, minimal medium (MM)); less than 0% under setting [2]; less than 0% (5 µM, minimal medium (MM)).

For `O=C(Nc1nnc(S)s1)c1cc(Br)ccc1Cl`, the growth inhibition is, setting by setting: under setting [1], 31.8%; (1 µM, minimal medium (MM)) 9.59%; under setting [2], less than 0%; (5 µM, minimal medium (MM)) less than 0%.

Regarding `CCC(C)NC(=O)c1ccc(NC(=O)C2(c3ccccc3)CCCC2)cc1` (stereo not drawn), the growth inhibition is, setting by setting: under setting [1], 58%; (1 µM, minimal medium (MM)) 17.8%; under setting [2], 61.1%; (5 µM, minimal medium (MM)) 65.4%.

In the case of `Oc1c(I)cc(I)c2cccnc12`, the growth inhibition under setting [1] worked out at 39.4%; the growth inhibition (1 µM, minimal medium (MM)) came out at 9.57%; the growth inhibition under setting [2] was less than 0%; the growth inhibition (5 µM, minimal medium (MM)) was less than 0%.

For the compound `CNC(=O)c1nn(C)c2c1C(C)(C)Cc1cnc(Nc3ccc(N4CCN(C)CC4)cc3)nc1-2`, the growth inhibition under setting [1] was 64.5%; the growth inhibition (1 µM, minimal medium (MM)) was found to be 73.6%; the growth inhibition under setting [2] is 88%; the growth inhibition (5 µM, minimal medium (MM)) turned out to be 87.2%.

For `CN1CCN(c2cc(-c3ccc(F)cc3)nc(-c3ccncc3)n2)CC1`, the growth inhibition reads like this: under setting [1], 79.9%; (1 µM, minimal medium (MM)) 95.3%; under setting [2], 92.9%; (5 µM, minimal medium (MM)) 96.5%.

For the compound `O=C(Nc1ccccc1-c1nc2c(C(=O)O)cccc2o1)c1ccccc1`, the growth inhibition runs as follows: under setting [1], less than 0%; (1 µM, minimal medium (MM)) 0.353%; under setting [2], less than 0%; (5 µM, minimal medium (MM)) less than 0%.

In the case of `O=C(NCc1nnc2n1CCCCC2)c1ccc(-c2ccc(F)cc2)o1`, the growth inhibition runs as follows: under setting [1], less than 0%; (1 µM, minimal medium (MM)) less than 0%; under setting [2], less than 0%; (5 µM, minimal medium (MM)) less than 0%.

As for `COc1ccc(OC)c(NCc2ccc3nc(N)nc(N)c3c2Cl)c1`, the growth inhibition under setting [1] came to 99.9%; the growth inhibition (1 µM, minimal medium (MM)) was more than 100%; the growth inhibition under setting [2] was 96.1%; the growth inhibition (5 µM, minimal medium (MM)) amounted to 94.2%.

`Cc1cc(C)c2cc(C(=O)NC3CCCCCCC3)[nH]c2c1`: the growth inhibition runs as follows: under setting [1], 34.2%; (1 µM, minimal medium (MM)) 0.728%; under setting [2], 55.4%; (5 µM, minimal medium (MM)) less than 0%.

In the case of `CCOc1ccc2cc(-c3nn(CC4CCN(C)CC4)c4ncnc(N)c34)ccc2c1`, the growth inhibition under setting [1] stood at 39.8%; the growth inhibition (1 µM, minimal medium (MM)) turned out to be 15.5%; the growth inhibition under setting [2] was found to be 51.2%; the growth inhibition (5 µM, minimal medium (MM)) was 16.8%.

Regarding `CCCNC(=O)N1CCC2(CC1)CC(=O)c1cc(C)ccc1O2`, the growth inhibition reads like this: under setting [1], 72.5%; (1 µM, minimal medium (MM)) 76.5%; under setting [2], 86.4%; (5 µM, minimal medium (MM)) 84.9%.

For `FC(F)(F)c1nnc2ccc(Cl)nn12`, the growth inhibition is, setting by setting: under setting [1], 8.81%; (1 µM, minimal medium (MM)) 7.29%; under setting [2], less than 0%; (5 µM, minimal medium (MM)) 8.78%.

As for `N=C(N)Nc1ccc(-c2ccc(-c3ccc(NC(=N)N)cc3Cl)o2)c(Cl)c1`, the growth inhibition is, setting by setting: under setting [1], 96.9%; (1 µM, minimal medium (MM)) 95.5%; under setting [2], 95.7%; (5 µM, minimal medium (MM)) 95.3%.

As to `CCc1ccc(S(=O)(=O)Nc2cc(CN3CCN(CCC(C)C)CC3)ccc2C)cc1`, the growth inhibition under setting [1] stood at 31.6%; the growth inhibition (1 µM, minimal medium (MM)) was found to be 4.88%; the growth inhibition under setting [2] turned out to be 64.6%; the growth inhibition (5 µM, minimal medium (MM)) is 13.6%.

As to `O=C(NC1CC1)c1ccc(CSCc2ccccc2Cl)o1`, the growth inhibition reads like this: under setting [1], 59.9%; (1 µM, minimal medium (MM)) more than 100%; under setting [2], more than 100%; (5 µM, minimal medium (MM)) 90.8%.

On to `Cc1cccc(NC(=O)c2cc(S(=O)(=O)N(C)c3ccc(F)cc3)ccc2Cl)n1`, for which the growth inhibition is 86.6% under setting [1]; 82.9% (1 µM, minimal medium (MM)); 87.9% under setting [2]; 91.5% (5 µM, minimal medium (MM)).

Take `CC(Oc1cccc(Cl)c1)C(=O)Nc1ccc2oc(-c3ccncc3)nc2c1` (stereo not drawn): the growth inhibition by setting is: under setting [1], less than 0%; (1 µM, minimal medium (MM)) 2.28%; under setting [2], less than 0%; (5 µM, minimal medium (MM)) 3.02%.
